Test system: Vero E6 infected with SARS-CoV-2
Test: inhibition of SARS-CoV-2 cytopathic effect; higher = more antiviral protection, active = above 15
Details: 48 h

Measured: inhibition of SARS-CoV-2 cytopathic effect

Cc1cc(C(=O)NOCCO)c(Nc2ccc(I)cc2F)n(C)c1=O
inactive: 1 nM -2.17% | 8.33 nM -8.75% | 100 nM -12% | 833.33 nM -15.5% | 10000 nM -16.9%

CN(c1ccccc1CNc1nc(Nc2ccc3c(c2)CC(=O)N3)ncc1C(F)(F)F)S(C)(=O)=O
inactive: 1 nM -0.17% | 8.33 nM -0.35% | 100 nM -2.19% | 833.33 nM -5.19% | 10000 nM -15.4%

CO[C@H]1/C=C/O[C@@]2(C)Oc3c(C)c(O)c4c(O)c(c(/C=N/N5CCN(C6CCCC6)CC5)c(O)c4c3C2=O)NC(=O)/C(C)=C\C=C\[C@H](C)[C@H](O)[C@@H](C)[C@@H](O)[C@@H](C)[C@H](OC(C)=O)[C@@H]1C [rifapentine]
inactive: 1 nM -8.98% | 8.33 nM -0.78% | 100 nM -1.42% | 833.33 nM 1.06% | 10000 nM 1.47%

COc1cccc2c1C(=O)c1c(O)c3c(c(O)c1C2=O)C[C@@](O)(C(C)=O)C[C@@H]3O[C@H]1C[C@H](N)[C@H](O)[C@H](C)O1 [daunorubicin]
inactive: 1 nM 0.05% | 8.33 nM 0.64% | 100 nM 1.14% | 833.33 nM 4.26% | 10000 nM -16.6%

C#C[C@]1(O)CC[C@H]2[C@@H]3CCC4=Cc5oncc5C[C@]4(C)[C@H]3CC[C@@]21C [danazol]
inactive: 1 nM 2.48% | 8.33 nM -0.9% | 100 nM 1.74% | 833.33 nM 3.55% | 10000 nM 6.39%

C=C1C[C@@]2(O)O[C@@]3(C[C@H]2C(C)C)[C@@H](C)CC[C@@H]13 [curcumol]
inactive: 1 nM -2.21% | 8.33 nM -1.48% | 100 nM 1.91% | 833.33 nM 0.52% | 10000 nM -2.49%

O=C1CN=C(c2cccc(Br)c2)c2oc3ccccc3c2N1
inactive: 1 nM -2.75% | 8.33 nM -1.3% | 100 nM -1.9% | 833.33 nM 0.38% | 10000 nM 0.75%

Cc1ncc(-c2csc(N=C(N)N)n2)[nH]1 [zaltidine]
inactive: 1 nM 2.21% | 8.33 nM -0.85% | 100 nM -3.06% | 833.33 nM -1.56% | 10000 nM -0.54%

COc1cc2c(cc1OC)[C@@H](Cc1cc(OC)c(OC)c(OC)c1)[N+](C)(CCCOC(=O)CC/C=C/CCC(=O)OCCC[N+]1(C)CCc3cc(OC)c(OC)cc3[C@H]1Cc1cc(OC)c(OC)c(OC)c1)CC2 (stereo not given in full) [mivacurium]
inactive: 1 nM -2.73% | 8.33 nM -1.95% | 100 nM 2.74% | 833.33 nM 3.32% | 10000 nM 0.83%

CO[C@@H]1[C@H](O)[C@@H](CO)O[C@H]1n1cnc2c(NC3CCCCC3)ncnc21
inactive: 1 nM -0.97% | 8.33 nM 1.94% | 100 nM 8.69% | 833.33 nM 1.46% | 10000 nM -0.79%

Cc1ccc2c(c1)C1(CCN(CCc3nc(-c4ccccc4)oc3C)CC1)OC(=O)N2
inactive: 1 nM 1.69% | 8.33 nM 4.93% | 100 nM 0.82% | 833.33 nM -0.79% | 10000 nM -7.82%

CC(C)(C)C[C@@H]1N[C@@H](C(=O)N[C@H]2CC[C@H](O)CC2)[C@H](c2cccc(Cl)c2F)[C@]12C(=O)Nc1cc(Cl)ccc12
inactive: 1 nM -4.12% | 8.33 nM -2.43% | 100 nM -7.89% | 833.33 nM 2.65% | 10000 nM 2.37%

O=C(Nc1ccc(Cl)nc1)c1ccc(Cl)cc1
inactive: 1 nM 0.45% | 8.33 nM 1.94% | 100 nM 2.79% | 833.33 nM 0.19% | 10000 nM 0.84%

CCC(=O)N[C@@H]1Cc2ccccc2[C@H](c2ccccc2)C1
inactive: 1 nM 1.13% | 8.33 nM 2.8% | 100 nM 2.79% | 833.33 nM 3.72% | 10000 nM 2.13%

N=C(N)NS(=O)(=O)c1ccc(N)cc1 [sulfaguanidine]
inactive: 1 nM 1.47% | 8.33 nM 1.27% | 100 nM -0.35% | 833.33 nM 0.47% | 10000 nM 1.22%

C[C@@H]1NC(=O)[C@@H](N)CNC(=O)[C@H](C2CCNC(=N)N2)NC(=O)/C(=C/NC(N)=O)NC(=O)[C@H](CNC(=O)CC(N)CCCN)NC1=O.N=C1NCC[C@H]([C@@H]2NC(=O)/C(=C/NC(N)=O)NC(=O)[C@H](CNC(=O)C[C@@H](N)CCCN)NC(=O)[C@H](CO)NC(=O)[C@@H](N)CNC2=O)N1 [capreomycin]
inactive: 1 nM 0.56% | 8.33 nM -0.28% | 100 nM -1.08% | 833.33 nM 0.24% | 10000 nM 2.53%

Reference: the supplement of paper PMC13380429
